# This is one part of a sample in which the strongest signals are shown more often than they occur.
# B1: rCNL (Clitocybe nebularis), B2ZRS9 (protein)
# chain: SITPGTYNITNVAYTNRLIDLTGSNPAENTLIIGHHLNKTPSGYGNQQWTLVQLPHTTIYTMQAVNPQSYVRVRDDNLVDGAALVGSQQPTPVSIESAGNSGQFRIKIPNLGLALTLPSDANSTPIVLGEVDETSTNQLWAFESVSAV
# Assays:
# Experiment in all cases: glycan array binding signal (z-score within array); higher = stronger binding
# Conditions in all cases: glycan notation: IUPAC condensed, linker removed
# [1] = molecular target: Fuc(a1-2)Gal(b1-4)GlcNAc(b1-2)Man(a1-3)[Fuc(a1-2)Gal(b1-4)GlcNAc(b1-2)Man(a1-6)]Man(b1-4)GlcNAc(b1-4)[Fuc(a1-6)]GlcNAc
# Procedure, shortened: (§1)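 Glycan array binding is given as a within-array Z-score, which can be read as non-binding when negative. The arrays, 3228 of them, came from the Consortium for Functional Glycomics database and were retained only where the protein sequence was available. Z-scores were averaged across arrays of the same protein sequence at different concentrations or buffers and across linkers.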
# [2] = molecular target: Fuc(a1-2)[Gal(a1-3)]Gal(b1-3)GalNAc
# Procedure, shortened: as §1
# [3] = molecular target: Fuc(a1-2)[Gal(a1-3)]Gal(b1-4)GlcNAc(b1-2)Man
# Procedure, shortened: as §1
# [4] = molecular target: Fuc(a1-2)[GalNAc(a1-3)]Gal(b1-3)GalNAc(a1-3)[Fuc(a1-2)]Gal(b1-4)GlcNAc
# Procedure, shortened: as §1
# [5] = molecular target: Fuc(a1-2)[GalNAc(a1-3)]Gal(b1-4)GlcNAc
# Procedure, shortened: as §1
# [6] = molecular target: Fuc(a1-2)[GalNAc(a1-3)]Gal(b1-4)GlcNAc(b1-2)Man
# Procedure, shortened: as §1
# [7] = molecular target: Fuc(a1-2)[GalNAc(a1-3)]Gal(b1-4)GlcNAc(b1-2)Man(a1-3)[Fuc(a1-2)[GalNAc(a1-3)]Gal(b1-4)GlcNAc(b1-2)Man(a1-6)]Man(b1-4)GlcNAc(b1-4)GlcNAc
# Procedure, shortened: as §1
# [8] = molecular target: Fuc(a1-2)[GalNAc(a1-3)]Gal(b1-4)GlcNAc(b1-3)Gal(b1-4)GlcNAc
# Procedure, shortened: as §1
# [9] = molecular target: Fuc(a1-2)[GalNAc(a1-3)]Gal(b1-4)GlcNAc(b1-3)Gal(b1-4)GlcNAc(b1-3)Gal(b1-4)GlcNAc
# Procedure, shortened: as §1
# [10] = molecular target: Fuc(a1-3)[Gal(b1-4)]GlcNAc
# Procedure, shortened: as §1
# [11] = molecular target: Gal(a1-3)Gal
# Procedure, shortened: as §1
# [12] = molecular target: Gal(a1-3)Gal(b1-3)[Fuc(a1-4)]GlcNAc(b1-2)Man(a1-3)[Gal(a1-3)Gal(b1-3)[Fuc(a1-4)]GlcNAc(b1-2)Man(a1-6)]Man(b1-4)GlcNAc(b1-4)GlcNAc
# Procedure, shortened: as §1
# [13] = molecular target: Gal(a1-3)Gal(b1-4)GlcNAc
# Procedure, shortened: as §1
# [14] = molecular target: Gal(a1-3)Gal(b1-4)GlcNAc(b1-3)GalNAc
# Procedure, shortened: as §1
# [15] = molecular target: Gal(a1-4)Gal(b1-3)GlcNAc(b1-2)Man(a1-3)[Gal(a1-4)Gal(b1-3)GlcNAc(b1-2)Man(a1-6)]Man(b1-4)GlcNAc(b1-4)GlcNAc
# Procedure, shortened: as §1
# [16] = molecular target: Gal(a1-4)Gal(b1-4)Glc
# Procedure, shortened: as §1
# [17] = molecular target: Gal(b1-3)GalNAc(b1-4)Gal(b1-4)Glc
# Procedure, shortened: as §1
# [18] = molecular target: Gal(b1-3)GlcNAc(a1-3)Gal(b1-4)GlcNAc
# Procedure, shortened: as §1
# [19] = molecular target: Gal(b1-3)GlcNAc(b1-3)Gal(b1-4)GlcNAc(b1-3)Gal(b1-4)GlcNAc(b1-2)[Gal(b1-3)GlcNAc(b1-3)Gal(b1-4)GlcNAc(b1-3)Gal(b1-4)GlcNAc(b1-6)]Man(a1-6)[Gal(b1-3)GlcNAc(b1-3)Gal(b1-4)GlcNAc(b1-3)Gal(b1-4)GlcNAc(b1-2)Man(a1-3)]Man(b1-4)GlcNAc(b1-4)[Fuc(a1-6)]GlcNAc
# Procedure, shortened: as §1
# [20] = molecular target: Gal(b1-3)GlcNAc(b1-6)[Gal(b1-3)]GalNAc
# Procedure, shortened: as §1
# [21] = molecular target: Gal(b1-3)GlcNAc6S
# Procedure, shortened: as §1
# [22] = molecular target: Gal(b1-3)[Neu5Ac(b2-6)]GalNAc
# Procedure, shortened: as §1
# [23] = molecular target: Gal(b1-4)Gal
# Procedure, shortened: as §1
# [24] = molecular target: Gal(b1-4)GlcNAc(b1-2)Man(a1-3)Man(b1-4)GlcNAc(b1-4)GlcNAc
# Procedure, shortened: as §1
# [25] = molecular target: Gal(b1-4)GlcNAc(b1-2)Man(a1-3)[Gal(b1-4)GlcNAc(b1-2)Man(a1-6)]Man(b1-4)GlcNAc(b1-4)GlcNAc
# Procedure, shortened: as §1
# [26] = molecular target: Gal(b1-4)GlcNAc(b1-2)[Gal(b1-4)GlcNAc(b1-4)]Man(a1-3)[GlcNAc(b1-4)][Gal(b1-4)GlcNAc(b1-2)[Gal(b1-4)GlcNAc(b1-6)]Man(a1-6)]Man(b1-4)GlcNAc(b1-4)GlcNAc
# Procedure, shortened: as §1
# [27] = molecular target: Gal(b1-4)GlcNAc(b1-3)Gal(b1-4)GlcNAc(b1-2)[Gal(b1-4)GlcNAc(b1-3)Gal(b1-4)GlcNAc(b1-6)]Man(a1-6)[Gal(b1-4)GlcNAc(b1-3)Gal(b1-4)GlcNAc(b1-2)Man(a1-3)]Man(b1-4)GlcNAc(b1-4)[Fuc(a1-6)]GlcNAc
# Procedure, shortened: as §1
# [28] = molecular target: Gal3S6S(b1-4)GlcNAc6S
# Procedure, shortened: as §1
# [29] = molecular target: Gal6S(b1-3)GlcNAc
# Procedure, shortened: as §1
# [30] = molecular target: GalNAc(a1-3)GalNAc(b1-3)Gal(a1-4)Gal(b1-4)Glc
# Procedure, shortened: as §1
# [31] = molecular target: GalNAc(b1-3)GlcNAc
# Procedure, shortened: as §1
# [32] = molecular target: GalNAc(b1-4)GlcNAc
# Procedure, shortened: as §1
# [33] = molecular target: GalNAc(b1-4)GlcNAc(b1-2)Man
# Procedure, shortened: as §1
# [34] = molecular target: GalNAc(b1-4)GlcNAc(b1-3)GalNAc(b1-4)GlcNAc
# Procedure, shortened: as §1
# [35] = molecular target: GalNAc(b1-4)GlcNAc6S
# Procedure, shortened: as §1
# [36] = molecular target: GalNAc6S(b1-4)GlcNAc
# Procedure, shortened: as §1
# [37] = molecular target: GlcNAc(b1-2)Man(a1-3)[GlcNAc(b1-4)][GlcNAc(b1-2)Man(a1-6)]Man(b1-4)GlcNAc(b1-4)[Fuc(a1-6)]GlcNAc
# Procedure, shortened: as §1
# [38] = molecular target: GlcNAc(b1-3)Gal(b1-4)GlcNAc(b1-3)Gal(b1-4)GlcNAc(b1-3)Gal(b1-4)GlcNAc(b1-2)Man(a1-3)[GlcNAc(b1-3)Gal(b1-4)GlcNAc(b1-3)Gal(b1-4)GlcNAc(b1-3)Gal(b1-4)GlcNAc(b1-2)Man(a1-6)]Man(b1-4)GlcNAc(b1-4)[Fuc(a1-6)]GlcNAc
# Procedure, shortened: as §1
# [39] = molecular target: GlcNAc(b1-3)Gal(b1-4)GlcNAc(b1-3)Gal(b1-4)GlcNAc(b1-3)GalNAc
# Procedure, shortened: as §1
# [40] = molecular target: GlcNAc(b1-3)GalNAc
# Procedure, shortened: as §1
# [41] = molecular target: GlcNAc(b1-4)GlcNAc
# Procedure, shortened: as §1
# [42] = molecular target: GlcNAc6S(b1-3)Gal(b1-4)GlcNAc
# Procedure, shortened: as §1
# [43] = molecular target: Kdn(a2-3)Gal(b1-4)Glc
# Procedure, shortened: as §1
# [44] = molecular target: Kdn(a2-6)Gal(b1-4)GlcNAc
# Procedure, shortened: as §1
# [45] = molecular target: Man(a1-2)Man(a1-6)[Man(a1-3)]Man(a1-6)[Man(a1-2)Man(a1-2)Man(a1-3)]Man
# Procedure, shortened: as §1
# [46] = molecular target: Man(a1-6)Man
# Procedure, shortened: as §1
# [47] = molecular target: Neu5Ac(a2-3)Gal(b1-3)GalNAc6S
# Procedure, shortened: as §1
# [48] = molecular target: Neu5Ac(a2-3)Gal(b1-4)GlcNAc(b1-2)Man(a1-3)[GlcNAc(b1-4)][Neu5Ac(a2-3)Gal(b1-4)GlcNAc(b1-2)Man(a1-6)]Man(b1-4)GlcNAc(b1-4)GlcNAc
# Procedure, shortened: as §1
# [49] = molecular target: Neu5Ac(a2-6)Gal(b1-4)GlcNAc(b1-2)[Neu5Ac(a2-6)Gal(b1-4)GlcNAc(b1-6)]Man(a1-6)[Neu5Ac(a2-6)Gal(b1-4)GlcNAc(b1-2)Man(a1-3)][GlcNAc(b1-4)]Man(b1-4)GlcNAc(b1-4)GlcNAc
# Procedure, shortened: as §1
# [50] = molecular target: Neu5Ac(a2-6)Gal(b1-4)GlcNAc(b1-3)Gal(b1-4)GlcNAc(b1-3)Gal(b1-4)GlcNAc(b1-2)Man(a1-3)[Neu5Ac(a2-6)Gal(b1-4)GlcNAc(b1-3)Gal(b1-4)GlcNAc(b1-3)Gal(b1-4)GlcNAc(b1-2)Man(a1-6)]GalNAc
# Procedure, shortened: as §1
# [51] = molecular target: Neu5Ac(a2-6)Gal(b1-4)GlcNAc(b1-3)[Neu5Ac(a2-6)Gal(b1-4)GlcNAc(b1-6)]GalNAc
# Procedure, shortened: as §1
# [52] = molecular target: Neu5Ac(b2-6)Gal(b1-4)GlcNAc
# Procedure, shortened: as §1
binder,measurement,setting,value
B1,glycan array binding signal (z-score),[1],-0.116
same,glycan array binding signal (z-score),[2],-0.222
same,glycan array binding signal (z-score),[3],-0.215
same,glycan array binding signal (z-score),[4],2.47
same,glycan array binding signal (z-score),[5],3.08
same,glycan array binding signal (z-score),[6],3.12
same,glycan array binding signal (z-score),[7],4
same,glycan array binding signal (z-score),[8],3.46
same,glycan array binding signal (z-score),[9],3.25
same,glycan array binding signal (z-score),[10],-0.299
same,glycan array binding signal (z-score),[11],-0.297
same,glycan array binding signal (z-score),[12],-0.27
same,glycan array binding signal (z-score),[13],-0.098
same,glycan array binding signal (z-score),[14],-0.129
same,glycan array binding signal (z-score),[15],-0.187
same,glycan array binding signal (z-score),[16],-0.261
same,glycan array binding signal (z-score),[17],-0.287
same,glycan array binding signal (z-score),[18],-0.21
same,glycan array binding signal (z-score),[19],-0.203
same,glycan array binding signal (z-score),[20],-0.215
same,glycan array binding signal (z-score),[21],-0.226
same,glycan array binding signal (z-score),[22],-0.305
same,glycan array binding signal (z-score),[23],-0.215
same,glycan array binding signal (z-score),[24],-0.275
same,glycan array binding signal (z-score),[25],-0.13
same,glycan array binding signal (z-score),[26],-0.041
same,glycan array binding signal (z-score),[27],-0.147
same,glycan array binding signal (z-score),[28],-0.283
same,glycan array binding signal (z-score),[29],-0.224
same,glycan array binding signal (z-score),[30],-0.001
same,glycan array binding signal (z-score),[31],4.24
same,glycan array binding signal (z-score),[32],6.23
same,glycan array binding signal (z-score),[33],6.09
same,glycan array binding signal (z-score),[34],7.74
same,glycan array binding signal (z-score),[35],4.96
same,glycan array binding signal (z-score),[36],7.28
same,glycan array binding signal (z-score),[37],-0.228
same,glycan array binding signal (z-score),[38],-0.217
same,glycan array binding signal (z-score),[39],-0.218
same,glycan array binding signal (z-score),[40],-0.286
same,glycan array binding signal (z-score),[41],-0.304
same,glycan array binding signal (z-score),[42],-0.273
same,glycan array binding signal (z-score),[43],-0.301
same,glycan array binding signal (z-score),[44],-0.285
same,glycan array binding signal (z-score),[45],-0.296
same,glycan array binding signal (z-score),[46],-0.294
same,glycan array binding signal (z-score),[47],-0.232
same,glycan array binding signal (z-score),[48],-0.226
same,glycan array binding signal (z-score),[49],-0.222
same,glycan array binding signal (z-score),[50],-0.13
same,glycan array binding signal (z-score),[51],-0.221
same,glycan array binding signal (z-score),[52],-0.31

# Source: the supplement of paper PMC8728848
